Bioassay records from PubChem.
ELG1 repair inh – ELG1-dependent DNA repair inhibition; HEK293T ELG1-luciferase reporter, luminescence, 16 h; DNA damage induced by 5-fluorouridine; Potency, µM (top dose mostly 46.1 µM), inactives show at the highest dose activity change, negative = inhibition, hits mostly inhibitors; 330,000 compounds, 2.3% hits; further: potency means the concentration at half of the fitted maximal effect; nearly all actives have a fitted effect of over 55% in size
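Reporter activity after DNA damage by 5-fluorouridine is monitored. Compound-treated cells incubate 16 hr at 37 °C, then ONE-Glo is added for 30 min before luminescence reading.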
TDP1 cell noCPT – qHTS for Inhibitors of human tyrosyl-DNA phosphodiesterase 1 (TDP1): qHTS in cells in absence of CPT; AID 686978, 2013; 420,000 compounds, 15% hits; DT40 Tdp1-/- hTDP1 cells, no CPT, ATP luminescence, 48 h; Potency, µM (titrated, usually from 46.2 µM), for the others: at the top dose activity change, negative = growth inhibition, most hits filed as inhibitors; further: potency means the concentration at half of the fitted maximal effect; nearly all actives have a fitted effect of over 55% in size
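A cellular qHTS used chicken DT40 cells lacking endogenous Tdp1 but carrying stably transfected human TDP1. Compounds were applied without camptothecin, and cell growth kinetics were judged by ATP-dependent luminescence after ≥48 hr.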
VP16 counter – counter-screen for ROR gamma inhibitors: Gal4-VP16 reporter. Drosophila S2 Gal4-VP16 UAS-luciferase, luminescence, 20 h. Potency, µM (top dose mostly 53.6 µM), for the others: at the top dose activity, negative = inhibition, actives largely listed as inhibitors. 310,000 compounds, 3.5% hits. AID 2546;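 further: Gal4-VP16 expression switched on by copper sulfate through the metallothionein promoter; potency means the concentration at half of the fitted maximal effect; nearly all actives have a fitted effect of over 50% in size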
DT40 TDP1 CPT – growth inhibition of DT40 Tdp1-/-;hTDP1 cells with camptothecin (screen for TDP1 inhibitors); Potency, µM (titrated, usually from 46.2 µM), for the others: at the highest dose activity change, negative = growth inhibition, actives largely listed as inhibitors; 420,000 compounds, 12% hits; chicken DT40 Tdp1-/-;hTDP1 cells + 20 nM CPT, ATP luminescence, 48 h; further: potency means the concentration at half of the fitted maximal effect; nearly all actives have a fitted effect of over 55% in size
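Chicken DT40 Tdp1-/- cells complemented with human TDP1, 400 cells/well, exposed to compounds plus 20 nM camptothecin for at least 48 h at 37 C; viability read as ATP content by CellTiter-Glo luminescence.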
IL-1B inflam inh – inflammasome signaling inhibition, IL-1 beta readout; AID 743279; 360,000 compounds, 4.7% hits; THP-1 LPS/ATP IL-1B secretion, AlphaLISA, 16 h; stronger effect = lower value; activity change, % at 57.5 µM; in the data active means activity change below about -50%; inconclusive means mostly about -30% to -49%
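THP-1 cells pretreated 1 hr with compounds (up to 57.5 uM final), then stimulated with LPS (250 ng/mL final) plus ATP (1.25 mM final); secreted IL-1B measured by AlphaLISA after 16 hr, decreased signal indicating inhibition.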
RORg inh – inhibitors of mouse ROR gamma transcriptional activity; P51450; 310,000 compounds, 5.4% hits; AID 2551; Potency, µM (doses to about 53.6 µM), inactives show at the highest dose activity change, negative = inhibition, most hits filed as inhibitors; Drosophila S2 Gal4-RORgamma UAS-luciferase reporter, 20 h; further: potency means the concentration at half of the fitted maximal effect; nearly all actives have a fitted effect of over 60% in size
Target sequence (P51450 whole entry, looked up, the tested form may be a part): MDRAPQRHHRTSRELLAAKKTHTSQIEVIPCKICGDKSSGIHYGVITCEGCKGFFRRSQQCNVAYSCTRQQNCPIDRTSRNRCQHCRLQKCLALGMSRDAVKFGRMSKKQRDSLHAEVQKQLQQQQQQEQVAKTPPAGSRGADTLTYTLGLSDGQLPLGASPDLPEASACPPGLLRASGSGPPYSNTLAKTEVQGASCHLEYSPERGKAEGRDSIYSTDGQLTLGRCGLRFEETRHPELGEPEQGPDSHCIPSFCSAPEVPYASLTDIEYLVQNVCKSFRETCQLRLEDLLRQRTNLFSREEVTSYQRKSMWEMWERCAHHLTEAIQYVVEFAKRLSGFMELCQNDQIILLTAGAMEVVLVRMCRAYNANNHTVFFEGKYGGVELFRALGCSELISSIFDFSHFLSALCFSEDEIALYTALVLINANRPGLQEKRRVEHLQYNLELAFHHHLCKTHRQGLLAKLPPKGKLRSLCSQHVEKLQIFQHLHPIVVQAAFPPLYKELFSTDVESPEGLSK
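Compounds are pin-transferred onto Drosophila Schneider cells expressing a copper-inducible Gal4–ROR gamma transactivation domain fusion. After 1 hr, copper sulfate is added to 700 uM final; luciferase is read 20 hr later.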
Numbers without * were called inactive; ? = inconclusive; · = no result shown; [ ] = remark or other dose. A selection: hits, their analogues and other compounds. The true share with any hit is near 21%. Unless noted, the call rests on the fitted dose curve; in most records, active means well fitted curve in the direction sought with a large enough effect; inconclusive means small, poorly fitted or top-dose-only effect, or another doubt; inactive means no such curve, though single readings can be large; an effect the other way counts as inactive or inconclusive. On the % scale 0 is the no-effect control and ±100 the full control effect.

SMILES | ELG1 repair inh | TDP1 cell noCPT | VP16 counter | DT40 TDP1 CPT | IL-1B inflam inh | RORg inh
Oc1ccc(/C=N/NC(=S)NCC2CCCO2)cc1 (stereo not drawn) | 7.5% | 1.8% | 2.0% | -15.3% | -15.3 | ?
O=C(Cc1cccs1)Nc1ccccc1F | ? | -7.4% | 24.6% | 5.2% | 8.1 | 17.2%
Cc1ccc(OCC(=O)Nc2ccc3nc(SCc4ccccc4)sc3c2)cc1 | · | ? | · | -23.0% | · | ·
O=C(c1ccc2c(c1)OCCO2)N1CCN(c2ncc(C(F)(F)F)cc2Cl)CC1 | -1.3% | 16.4µM* | · | ? | 4.6 | ·
CCc1cc2c3c([nH]c2cc1S(=O)(=O)N1CCC2(CC1)OCCO2)CCCC3=O | -4.4% | 16.4µM* | -10.2% | 23.1µM* | -15.7 | 23.5%
O=C1C(Cl)=C(N2CCCCCC2)C(=O)N1c1ccc(Cl)cc1 | 10.5% | ? | -10.3% | -6.8% | 22.6 | ?
CCOc1ccccc1NC(=S)N(Cc1cc2ccc(C)cc2[nH]c1=O)CC1CCCN1CC (stereo not drawn) | 6.1% | 25.9µM* | -5.9% | 20.6µM* | -21.8 | -30.0%
C[C@@H]1CCCCO[C@H](CN(C)S(=O)(=O)c2cccs2)[C@H](C)CN([C@@H](C)CO)C(=O)c2cc(NC(=O)NC3CCCCC3)ccc2O1 | · | 11.6µM* | · | 18.4µM* | -16.2 | ·
COc1cc(C2=NOC(C(=O)N3CCCCCC3)C2)cc(OC)c1OC (stereo not drawn) | 7.31µM* | -6.2% | 2.3% | -1.7% | -18.2 | 2.3%
O=C(Nc1ccccc1)NC1CCCCC1 | ? | 1.7% | 17.1% | -5.7% | -12.0 | 22.7%
Cc1ccc(-n2nnc(-c3nccn3C)n2)cc1 | ? | 20.6µM* | ? | 23.1µM* | 10.8 | ?
Cc1ccc(NC(=O)c2cnn3c(C(F)F)cc(-c4ccccc4)nc23)c(C)c1 | · | 18.4µM* | · | -1.8% | · | ·
CN(C)CCn1c(=N)n(CC(O)c2ccc(Cl)c(Cl)c2)c2ccccc21 (stereo not drawn) | ? | 23.1µM* | -2.7% | 23.1µM* | · | -27.3%
COc1ccc(Nc2ncnc3c2cnn3-c2ccc(C)cc2)cc1Cl | · | 23.1µM* | · | ? | · | ·
CS(=O)(=O)Nc1cccc(NC(=O)C2Cc3c(-c4ccccc4)ccnc3O2)c1 (stereo not drawn) | · | 7.31µM* | · | 10.3µM* | -2.5 | ·
N#CCC(=O)N/N=C/c1coc2ccccc2c1=O | -8.3% | 5.4% | 1.9% | 21.5% | 7.6 | -30.1%
O=C(Cn1cc(COc2ccc(Cl)c(Cl)c2)nn1)NS(=O)(=O)c1ccccc1OC(F)(F)F | · | -11.3% | · | 4.8% | 10.0 | ·
Cc1ccccc1NC(=O)C(=O)NCC1CCCN1S(=O)(=O)c1cccs1 (stereo not drawn) | 2.1% | ? | · | -29.1% | 4.0 | ·
COc1ccc(-c2ncccc2OC(=O)C23CC4CC(CC(C4)C2)C3)cc1 | 8.9% | 23.1µM* | -3.1% | 18.4µM* | 14.5 | 34.4%
COc1ccc(C2=CC(c3ccc(OC)c(OC)c3)n3nnnc3N2)c(OC)c1 (stereo not drawn) | ? | ? | 3.3% | ? | 19.9 | -6.4%
CCN(C[C@H]1N[C@@](C)(C(=O)OC)[C@H]2C(=O)N(C)C(=O)[C@@H]12)C(=O)COC | ? | 2.4% | · | -1.2% | 0.0 | ·
CC(C)c1ccc(NC(=O)Cn2nnc(C(=O)NCc3ccco3)c2N)cc1 | 0.4% | 1.4% | 3.5% | -6.7% | 0.3 | -8.3%
COc1ccc(Nc2nnc(SC(C(=O)Nc3cc(C)ccc3C)c3ccccc3)s2)cc1 (stereo not drawn) | ? | 20.6µM* | 6.5% | ? | 2.9 | -30.3%
COc1ccccc1NC(=O)c1ccc(NC(=O)CN(C)Cc2ccccc2F)cc1 | ? | 23.1µM* | 0.1% | -8.3% | · | 17.1%
CCOC(=O)c1c(NC(=S)NCC2CCCO2)sc(C)c1C (stereo not drawn) | 4.6% | ? | 4.47µM* | -21.6% | 39.3 | 1.58µM*
SMILES | ELG1 repair inh | TDP1 cell noCPT | VP16 counter | DT40 TDP1 CPT | IL-1B inflam inh | RORg inh
CC(=O)Oc1ccc(C(=O)Nc2ccc(S(=O)(=O)NCC3CCCO3)cc2)cc1 (stereo not drawn) | -17.8% | ? | ? | ? | -13.2 | ?
CCCCC(=O)Nc1ccc(C(=O)OCc2cc(=O)n3nc(C4CC4)sc3n2)cc1 | · | ? | · | -29.6% | · | ·
CCOc1ccc(NC(=O)N2CCN(c3nnc(C)c4c(C)n(-c5ccccc5)nc34)CC2)cc1 | · | -5.9% | · | -16.8% | · | ·
CC(Sc1nnnn1C)C(=O)NC1CCCc2ccccc21 (stereo not drawn) | 1.9% | 6.9% | 23.6% | 9.0% | 11.3 | 3.5%
COC(=O)c1ccc(OC)c(Cn2c(=O)n(-c3cccc(Cl)c3)c(=O)c3c4c(sc32)CN(C(C)=O)CC4)c1 | · | -11.5% | · | 1.3% | · | ·
Cc1ccc(OCC(O)Cn2c3ccccc3c3ccccc32)cc1 (stereo not drawn) | -23.9% | 12.6µM* | -22.3% | ? | -84.2* | 11.3%
Cc1oc(-c2cccc(NC(=O)c3ccccn3)c2)nc1CNC(=O)C#Cc1ccccc1 | · | 23.1µM* | · | ? | · | ·
Cc1cccc(-n2ncc3c(Nc4ccc(Oc5ccc(Cl)cc5)cc4)ncnc32)c1 | · | 14.6µM* | · | 18.4µM* | · | ·
Cc1ccccc1-c1ccc(CN2C(C(C)C)C(=O)N(Cc3cn(CCC4OCCO4)nn3)CCS2(=O)=O)cc1 (stereo not drawn) | · | 18.4µM* | · | ? | -57.0* | ·
COC(=O)c1cnc(Oc2ccc(NC(=O)NC(=O)c3c(F)cccc3Cl)cc2)cc1C(F)(F)F | -2.8% | 4.11µM* | -12.4% | 3.26µM* | 65.0 | 35.3%
O=C(/C=C/c1ccccc1Cl)N(Cc1ccc(Cl)cc1)C1CCS(=O)(=O)C1 (stereo not drawn) | ? | ? | -3.5% | ? | -57.2* | ?
CC(=O)c1ccc(-n2nnnc2SCC(=O)NC2CCCCC2)cc1 | ? | -24.3% | 5.1% | -21.5% | 35.8 | 7.1%
OC(CSc1nnnn1-c1ccccc1)Cn1c2ccccc2c2ccccc21 (stereo not drawn) | · | ? | · | ? | -21.7 | ·
O=C(CSc1nnc(-c2ccncc2)n1-c1ccc(Cl)cc1)N1CCOCC1 | -1.9% | -3.3% | -1.0% | -12.3% | 0.3 | 18.1%
Oc1ccccc1C=NCc1ccccc1 | · | ? | -11.7% | 4.8% | · | -17.8%
CC(C)CNC(=O)C(=O)NCC1OCCN1S(=O)(=O)c1cccs1 (stereo not drawn) | · | 3.9% | · | -3.1% | 22.3 | ·
Cc1cccc(Oc2c(C=O)c3ccccc3n2C)c1 | -6.4% | ? | -2.9% | ? | -18.9 | 3.9%
O=C(/C=C/c1ccc([N+](=O)[O-])cc1)NCc1ccccn1 | -2.2% | -5.7% | -1.2% | ? | 15.4 | 27.4%
CCSc1nnc(C(C)NC(=O)c2ccc(OC)cc2)n1C (stereo not drawn) | · | -12.7% | · | 8.6%[9.04 µM] | · | ·
Cc1c(C(=O)N/N=C/c2ccc(-c3ccccc3[N+](=O)[O-])o2)sc(N)c1C#N | ? | 13µM* | -56.3% | 16.4µM* | 52.2 | 39.5%[10 µM]
